# Measurements: the supplement of paper PMC4894684
# Counter-ions that a name gives are not always drawn. ± gives the standard deviation of the averaged measurements.
# Tested on: Toxoplasma gondii RH (in HFF)
# Assay: parasite growth relative to the screen mean (all compounds = 100%); higher = less inhibition of parasite growth
# Conditions: 5 µM; 72 h; oxygen 21 %
# In short: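 Library compounds (10 mM DMSO stocks) were pin-transferred to 5 µM final onto confluent human foreskin fibroblasts in 96-well plates, then infected within 2 h with RH β-Gal–GFP Toxoplasma (MOI 1:5) and grown 72 h at 21% O2. Parasite number came from a CPRG β-Gal assay against in-plate standard curves. Growth is expressed relative to the screen mean (all compounds = 100%), averaged over two screens. Uninfected host-cell viability was checked by CellTiter-Blue.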
row,SMILES,parasite growth [%]
1,Cc1cc(NC(=O)Nc2ccc(N(C)C)cc2)c2cc(F)cc(F)c2n1,159 ± 3.7
2,Cn1cccc1/C=C1\C(=O)NC(=O)c2ccccc21,121 ± 6.4
3,Clc1ccc(CCCOCCCN2CCCCC2)cc1,45.7 ± 21
4,COc1ccccc1N1CCN(CCN2C(=O)CC3(CCCC3)CC2=O)CC1 [BMY 7378 dihydrochloride],81.06 ± 0.29
5,CCCCCCCCCCCC1=C(O)C(=O)C=C(O)C1=O [Embelin],122 ± 4.3
6,N#CC(=C(/N)Sc1ccccc1N)/C(C#N)=C(/N)Sc1ccccc1N,197 ± 14
7,CC[N+](C)(CC)CC(=O)Nc1c(C)cccc1C [N-Methyllidocaine iodide],119 ± 24
8,C=CCN1CCc2cc(O)c(O)cc2C(c2ccccc2)C1 (centres undefined),135 ± 1.6
9,N[C@H]1CCN(O)C1=O,94.9 ± 34
10,O=S(=O)(c1ccccc1)N(CC(F)(F)F)c1ccc(C(O)(C(F)(F)F)C(F)(F)F)cc1,132 ± 5.8
11,COc1cc(CNC(=O)CCCC/C=C/C(C)C)ccc1O [(E)-Capsaicin],135 ± 14
12,COc1cccc(CCc2ccccc2OCC[C@@H]2C[C@@H](O)CN2C)c1,53.4 ± 25
13,CC(C)(C)NC[C@H](O)COc1nsnc1N1CCOCC1 [(S)-Timolol maleate],119 ± 1.7
14,N=C(N)NC(=O)c1nc(Cl)c(N)nc1N [Amiloride hydrochloride],102 ± 30
15,COc1ccc2[nH]c(-c3ccccc3)c(CCNC(C)=O)c2c1 [2-Phenylmelatonin],149 ± 20
16,CN1CCC(=C2c3ccccc3CC(=O)c3sccc32)CC1 [Ketotifen fumarate],54.3 ± 14
17,CN1Cc2c(C(=O)OC(C)(C)C)ncn2-c2ccsc2C1=O,55.6 ± 4.8
18,O=C(O)c1ccc(C=C2SC(=S)N(c3cccc(C(F)(F)F)c3)C2=O)cc1,109 ± 36
19,COc1cc([C@@H]2c3cc4c(cc3[C@@H](O[C@@H]3O[C@@H]5CO[C@@H](C)O[C@H]5[C@H](O)[C@H]3O)[C@H]3COC(=O)[C@H]23)OCO4)cc(OC)c1O [Etoposide],77.2 ± 18
20,CN(C)CCCn1cc(C2=C(c3c[nH]c4ccccc34)C(=O)NC2=O)c2ccccc21,< 0

row,SMILES,parasite growth [%]
1,CCCN(CC1CC1)c1nc(C)nc(Nc2c(Cl)cc(Cl)cc2Cl)c1Cl,116 ± 14
2,OC(CNCC(O)C1CCc2cc(F)ccc2O1)C1CCc2cc(F)ccc2O1 (centres undefined) [Nebivolol hydrochloride],46 ± 23
3,C[C@H](NC[C@H](O)CP(=O)(O)CC1CCCCC1)c1ccc(Cl)c(Cl)c1,129 ± 36
4,CC[N+](CC)(CC)CC(=O)Nc1c(C)cccc1C [QX 314 chloride],133 ± 29
5,CC1(c2ccccc2)OC(C(=O)O)=CC1=O (centres undefined) [Acifran],114 ± 2.4
6,C[C@@H]1CN(CCCn2c3ccccc3c3ccccc32)C[C@H](C)N1 [Rimcazole dihydrochloride],31.8 ± 4.5
7,O=C1c2ccccc2S(=O)(=O)N1CCCCN1CCN(c2ncccn2)CC1 [Ipsapirone],160 ± 46
8,CN1c2cc3c(cc2N=C(c2ccc(C(=O)O)cc2)c2ccccc21)C(C)(C)CCC3(C)C,61.4 ± 34
9,N=C(N)NC(=O)Cc1c(Cl)cccc1Cl [Guanfacine hydrochloride],162 ± 45
10,CC(C)NC[C@H](O)COc1ccc(CC(N)=O)cc1 [S-(-)-Atenolol],149 ± 12
11,CC1OC2(CS1)CN1CCC2CC1 (centres undefined) [Cevimeline hydrochloride],148 ± 82
12,OC1CCC(Nc2nc(-c3ccccc3)nc3[nH]ccc23)CC1 (centres undefined),116 ± 3
13,O=C(O)c1ccc(-c2ccc3cc(O)c(C45CC6CC(CC(C6)C4)C5)cc3c2)cc1,146 ± 18
14,Oc1nc(-c2ccc(C(F)(F)F)cc2)nc2c1CSCC2,136 ± 21
15,COc1ccc(-c2nc(-c3ccc(-c4cccc(Cl)c4)o3)[nH]c2-c2ccc(OC)cc2)cc1 [Neurodazine],120 ± 28
16,CS(=O)(=O)Nc1c(O)ccc2c1CCCC2C1=NCCN1 (centres undefined),101 ± 12
17,Cc1cc(I)ccc1Nc1c(C(=O)NOCC2CC2)cc(F)c(F)c1F,107 ± 21
18,CC1(C)CCC(C)(C)c2cc(C(=O)Nc3ccc(C(=O)O)cc3)ccc21,113 ± 4.7
19,NS(=O)(=O)Cc1noc2ccccc12 [Zonisamide],131 ± 2.2
